{
  "source": "PubChem BioAssay (EPA / NIEHS)",
  "note": "Records with an inconclusive call do not appear. Active and inactive are the calls of the source. The calls were made as follows: active = hit-call score of the fitted dose curve at least 0.9, where 1 is the maximum; inconclusive = response in the unintended direction; inactive = score below 0.9.",
  "data": [
    {"biological_target": "Muscarinic acetylcholine receptor M1 (Homo sapiens) (UniProt P11229)", "sequence (P11229 whole entry, looked up)": "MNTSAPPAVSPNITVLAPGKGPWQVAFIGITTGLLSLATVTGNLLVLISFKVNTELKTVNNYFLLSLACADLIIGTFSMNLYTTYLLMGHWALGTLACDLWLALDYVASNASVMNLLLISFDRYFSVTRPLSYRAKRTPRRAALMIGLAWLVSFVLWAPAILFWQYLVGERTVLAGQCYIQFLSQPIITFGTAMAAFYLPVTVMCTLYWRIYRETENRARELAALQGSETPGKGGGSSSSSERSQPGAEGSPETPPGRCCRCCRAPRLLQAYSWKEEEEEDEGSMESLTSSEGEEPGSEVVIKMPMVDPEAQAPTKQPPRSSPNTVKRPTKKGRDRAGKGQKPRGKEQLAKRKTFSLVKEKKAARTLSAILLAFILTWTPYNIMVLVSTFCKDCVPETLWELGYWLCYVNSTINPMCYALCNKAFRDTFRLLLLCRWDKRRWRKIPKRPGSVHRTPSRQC", "experiment": "NVS_GPCR_hM1: NovaScreen (NVS) G Protein-Coupled Receptor Assay for human Muscarinic, M1 Receptor (AID 2283270)", "procedure,_shortened": "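Actives from a duplicate 25 uM single-point screen were retested in concentration series. Binding measured as displacement of a radioligand from CHO-derived receptor preparation, 1 h incubation, filtration and scintillation counting, analysed as signal loss against DMSO.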", "values": [
      {"compound": "CCC(=O)C(CC(C)N(C)C)(c1ccccc1)c1ccccc1", "note": "(centres undefined)", "AC50": "6.92 µM (active)"},
      {"compound": "C=C(C)C(=O)[O][Sn]([CH2]CCC)([CH2]CCC)[CH2]CCC", "AC50": "1.9 µM (active)"},
      {"compound": "CCN1CCC2(CC1)COc1cc3c(cc12)N(C(=O)c1ccc(-c2ccc(-c4nnc(C)o4)cc2C)cc1)CC3", "AC50": "0.646 µM (active)"},
      {"compound": "CC(=O)[O][Hg][c]1ccccc1", "AC50": "1.39 µM (active)"},
      {"compound": "CC(C)(C)CC(C)(C)c1ccc(O)cc1", "outcome": "inactive"}
    ]},
    {"biological_target": "human Leukotriene B4 Receptor 1 (LTB4-BLT1), LTB4R (gene 1241) (UniProt Q15722)", "sequence (Q15722 whole entry, looked up)": "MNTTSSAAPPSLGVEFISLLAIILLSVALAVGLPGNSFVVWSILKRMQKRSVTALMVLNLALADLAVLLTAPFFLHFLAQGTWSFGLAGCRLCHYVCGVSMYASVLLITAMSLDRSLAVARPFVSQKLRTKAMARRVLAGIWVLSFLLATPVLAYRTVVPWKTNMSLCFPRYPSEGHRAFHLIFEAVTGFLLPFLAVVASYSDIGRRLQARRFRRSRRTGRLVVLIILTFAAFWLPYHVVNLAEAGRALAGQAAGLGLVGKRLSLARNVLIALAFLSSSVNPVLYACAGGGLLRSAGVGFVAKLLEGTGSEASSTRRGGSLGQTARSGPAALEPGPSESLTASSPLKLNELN", "experiment": "NVS_GPCR_hLTB4_BLT1: NovaScreen (NVS) G Protein-Coupled Receptor Assay for human Leukotriene B4 Receptor 1 (LTB4-BLT1) (AID 2283271)", "procedure,_shortened": "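Cell-free human neutrophil receptor preparation, 1 h exposure, radioligand binding read by filter scintillation counting. Single 25 uM duplicate screen, then concentration series topping at 50 uM; binding loss scored against DMSO baseline.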", "values": [
      {"compound": "CC(C)(C)c1cc(O)ccc1O", "outcome": "inactive"},
      {"compound": "O=C(O)C(F)(F)C(F)(F)C(F)(F)C(F)(F)C(F)(F)C(F)(F)C(F)(F)C(F)(F)C(F)(F)C(F)(F)F", "AC50": "33.4 µM (active)"},
      {"compound": "CC(=O)[O][Hg][c]1ccccc1", "AC50": "21 µM (active)"}
    ]},
    {"biological_target": "Muscarinic acetylcholine receptor M3 (Homo sapiens) (UniProt P20309)", "sequence (P20309 whole entry, looked up)": "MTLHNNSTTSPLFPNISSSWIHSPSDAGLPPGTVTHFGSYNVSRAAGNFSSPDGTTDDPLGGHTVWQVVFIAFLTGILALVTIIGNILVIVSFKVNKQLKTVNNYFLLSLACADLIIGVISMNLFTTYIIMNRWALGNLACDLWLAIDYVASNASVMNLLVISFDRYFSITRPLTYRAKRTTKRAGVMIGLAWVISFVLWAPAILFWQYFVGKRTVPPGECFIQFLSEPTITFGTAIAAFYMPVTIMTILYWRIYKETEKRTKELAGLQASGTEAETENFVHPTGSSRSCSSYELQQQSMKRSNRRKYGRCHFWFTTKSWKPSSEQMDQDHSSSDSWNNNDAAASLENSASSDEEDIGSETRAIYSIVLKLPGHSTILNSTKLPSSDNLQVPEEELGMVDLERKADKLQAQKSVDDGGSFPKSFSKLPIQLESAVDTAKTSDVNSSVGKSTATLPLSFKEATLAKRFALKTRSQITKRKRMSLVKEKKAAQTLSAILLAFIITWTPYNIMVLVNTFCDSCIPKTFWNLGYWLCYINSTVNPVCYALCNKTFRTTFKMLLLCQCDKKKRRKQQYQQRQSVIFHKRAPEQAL", "experiment": "NVS_GPCR_hM3: NovaScreen (NVS) G Protein-Coupled Receptor Assay for human Muscarinic, M3 Receptor (AID 2283272)", "protocol": "(§1) NVS_GPCR_hM3 is a biochemical, single-readout assay that uses extracted gene-proteins from CHO in a cell-free assay. Measurements were taken 1 hour after chemical dosing in a 96-well plate.NVS_GPCR_hM3 is one of one assay component(s) measured or calculated from the NVS_GPCR_hM3 assay. It is designed to make measurements of radioligand binding, a form of binding reporter, as detected with scintillation counting signals by Filter-based radiodetection technology.Data from the assay component NVS_GPCR_hM3 was analyzed into 1 assay endpoint. This assay endpoint, NVS_GPCR_hM3, was analyzed in the positive analysis fitting direction relative to DMSO as the negative control and baseline of activity. Using a type of binding reporter, loss-of-signal activity can be used to understand changes in the binding as they relate to the gene CHRM3. Furthermore, this assay endpoint can be referred to as a primary readout, because the performed assay has only produced 1 assay endpoint. To generalize the intended target to other relatable targets, this assay endpoint is annotated to the gpcr intended target family, where the subfamily is rhodopsin-like receptor.\n(§2) Binding assays used specific radioligands (tritiated, iodinated) with non-radioactive competitive displacement ligands in agonist or antagonist protocols (as indicated) and various reference compounds and inhibitors to titrate specific binding to receptors and transporters. Most enzyme assays (CYPs, kinases, phosphatases, proteases, HDACs) used recombinant protein and specific substrates (fluorescence mostly, some colorimetric and radioactive) and inhibitors, followed by a biochemical separation of substrate and product. All assays for the biochemical HTS were initially run in duplicate at a single concentration (10 uM for CYP450 assays and 25 uM for all others). […] Each assay was run with positive and negative controls, and concurrent controls on every plate. The follow-up (secondary) screen tested active chemical-pairs in concentration series, as well as a few additional assays not tested in the primary screen, some selected negative inactives, and several cases re-run in the concentration series for confirmatory purposes.", "values": [
      {"compound": "O=C1C2(Cl)C3(Cl)C4(Cl)C(Cl)(Cl)C5(Cl)C3(Cl)C1(Cl)C5(Cl)C24Cl", "note": "(centres undefined)", "outcome": "inactive"},
      {"compound": "CCC(=O)C(CC(C)N(C)C)(c1ccccc1)c1ccccc1", "note": "(centres undefined)", "AC50": "10.7 µM (active)"},
      {"compound": "C=C(C)C(=O)[O][Sn]([CH2]CCC)([CH2]CCC)[CH2]CCC", "AC50": "2.67 µM (active)"},
      {"compound": "CCN1CCC2(CC1)COc1cc3c(cc12)N(C(=O)c1ccc(-c2ccc(-c4nnc(C)o4)cc2C)cc1)CC3", "AC50": "0.676 µM (active)"},
      {"compound": "CC(=O)[O][Hg][c]1ccccc1", "AC50": "0.562 µM (active)"}
    ]},
    {"biological_target": "Muscarinic acetylcholine receptor M2 (Homo sapiens) (UniProt P08172)", "sequence (P08172 whole entry, looked up)": "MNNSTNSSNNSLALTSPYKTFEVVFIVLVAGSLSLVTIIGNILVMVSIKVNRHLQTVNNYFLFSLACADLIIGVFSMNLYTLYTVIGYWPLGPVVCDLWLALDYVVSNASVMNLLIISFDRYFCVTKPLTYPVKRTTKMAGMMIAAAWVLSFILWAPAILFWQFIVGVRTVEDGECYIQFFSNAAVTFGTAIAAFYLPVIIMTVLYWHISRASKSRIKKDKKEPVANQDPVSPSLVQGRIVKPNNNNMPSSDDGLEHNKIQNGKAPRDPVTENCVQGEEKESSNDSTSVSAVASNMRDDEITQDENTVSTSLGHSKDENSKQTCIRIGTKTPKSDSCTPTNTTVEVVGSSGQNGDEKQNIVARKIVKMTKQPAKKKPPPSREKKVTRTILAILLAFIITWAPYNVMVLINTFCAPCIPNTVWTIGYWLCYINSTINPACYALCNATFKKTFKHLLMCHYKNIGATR", "experiment": "NVS_GPCR_hM2: NovaScreen (NVS) G Protein-Coupled Receptor Assay for human Muscarinic, M2 Receptor (AID 2283273)", "protocol": "as §1, with “NVS_GPCR_hM2” for “NVS_GPCR_hM3”, “plate.NVS_GPCR_hM2” for “plate.NVS_GPCR_hM3”, “NVS_GPCR_hM2,” for “NVS_GPCR_hM3,”, “CHRM2.” for “CHRM3.”\nas §2", "values": [
      {"compound": "O=C1C2(Cl)C3(Cl)C4(Cl)C(Cl)(Cl)C5(Cl)C3(Cl)C1(Cl)C5(Cl)C24Cl", "note": "(centres undefined)", "outcome": "inactive"},
      {"compound": "CCC(=O)C(CC(C)N(C)C)(c1ccccc1)c1ccccc1", "note": "(centres undefined)", "AC50": "9.96 µM (active)"},
      {"compound": "C=C(C)C(=O)[O][Sn]([CH2]CCC)([CH2]CCC)[CH2]CCC", "AC50": "5.32 µM (active)"},
      {"compound": "CCN1CCC2(CC1)COc1cc3c(cc12)N(C(=O)c1ccc(-c2ccc(-c4nnc(C)o4)cc2C)cc1)CC3", "AC50": "1.32 µM (active)"},
      {"compound": "CC(=O)[O][Hg][c]1ccccc1", "AC50": "0.909 µM (active)"},
      {"compound": "CC(C)(C)CC(C)(C)c1ccc(O)cc1", "outcome": "inactive"}
    ]},
    {"biological_target": "human Muscarinic, M4 Receptor, CHRM4 (gene 1132) (UniProt P08173)", "sequence (P08173 whole entry, looked up)": "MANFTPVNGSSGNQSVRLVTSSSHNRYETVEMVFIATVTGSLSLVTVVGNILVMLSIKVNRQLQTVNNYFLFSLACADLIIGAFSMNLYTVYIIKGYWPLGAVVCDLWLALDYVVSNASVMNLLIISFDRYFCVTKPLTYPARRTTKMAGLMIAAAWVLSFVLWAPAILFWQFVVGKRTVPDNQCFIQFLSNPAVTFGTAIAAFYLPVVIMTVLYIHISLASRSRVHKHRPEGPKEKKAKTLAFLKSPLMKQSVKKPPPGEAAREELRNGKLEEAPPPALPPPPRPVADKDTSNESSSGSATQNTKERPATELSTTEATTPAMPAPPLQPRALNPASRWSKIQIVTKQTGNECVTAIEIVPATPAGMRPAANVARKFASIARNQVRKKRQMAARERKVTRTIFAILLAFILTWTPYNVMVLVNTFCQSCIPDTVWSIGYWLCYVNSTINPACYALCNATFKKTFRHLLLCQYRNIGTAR", "experiment": "NVS_GPCR_hM4: NovaScreen (NVS) G Protein-Coupled Receptor Assay for human Muscarinic, M4 Receptor (AID 2283274)", "procedure,_shortened": "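Filter-based scintillation counting of radioligand bound to CHO-expressed human M4 preparations after 1 h; loss of signal fitted versus DMSO. Initial duplicate testing at 25 uM, concentration-response follow-up for actives.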", "values": [
      {"compound": "O=C1C2(Cl)C3(Cl)C4(Cl)C(Cl)(Cl)C5(Cl)C3(Cl)C1(Cl)C5(Cl)C24Cl", "note": "(centres undefined)", "outcome": "inactive"},
      {"compound": "CCC(=O)C(CC(C)N(C)C)(c1ccccc1)c1ccccc1", "note": "(centres undefined)", "AC50": "8.3 µM (active)"},
      {"compound": "C=C(C)C(=O)[O][Sn]([CH2]CCC)([CH2]CCC)[CH2]CCC", "AC50": "19.1 µM (active)"},
      {"compound": "CCN1CCC2(CC1)COc1cc3c(cc12)N(C(=O)c1ccc(-c2ccc(-c4nnc(C)o4)cc2C)cc1)CC3", "AC50": "1.9 µM (active)"},
      {"compound": "CC(=O)[O][Hg][c]1ccccc1", "AC50": "0.77 µM (active)"}
    ]}
  ]
}
